{"source": "PubChem BioAssay (NCI)", "note": "The panel holds about 79,000 compounds, 15% with a hit somewhere; the sample as a whole holds those more often. Calls of active or inactive are those of the source. Rule as the data show it: active = growth inhibition above about 70%; inactive = the rest.", "data": [{"experiment": "NCI Yeast Anticancer Drug Screen. Data for the bub3 strain (AID 167)", "conditions": "S. cerevisiae bub3 mutant strain, at 50.0 µM, stronger effect = higher value", "method_in_brief": "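Mutant yeast screening strain plus compound; vehicle-treated cultures serve as the 0% inhibition reference.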", "values": [{"smiles": "Cc1cc(C(=O)CSC(=S)SC(C)(C)C)ccc1Cl", "growth inhibition": "-17.9% (inactive)"}, {"smiles": "c1ccc(C2Nc3ccccc3NC2c2ccccc2)cc1", "note": "(centres undefined)", "growth inhibition": "60.6% (inactive)"}, {"smiles": "Cc1ccccc1C(=O)NCc1ccccc1", "growth inhibition": "11.3% (inactive)"}, {"smiles": "O=c1[nH]c(-c2ccncc2)nnc1-c1ccc(Cl)cc1", "growth inhibition": "2.15% (inactive)"}, {"smiles": "CC(=O)OCCn1c(C)nc2cc(Cl)c(Cl)cc21", "growth inhibition": "23.7% (inactive)"}, {"smiles": "Cc1cc(C)cc(O)c1", "growth inhibition": "-14.8% (inactive)"}, {"smiles": "Cc1[nH]c2ccc(-c3ccccc3)cc2c1CC(=O)O", "growth inhibition": "3.35% (inactive)"}, {"smiles": "O=Ic1ccccc1", "growth inhibition": "-0.3% (inactive)"}, {"smiles": "O=C1CCC2c3ccccc3C(=O)C2C1", "note": "(centres undefined)", "growth inhibition": "-14.1% (inactive)"}, {"smiles": "O=C(NNC(=O)c1ccccc1F)c1ccc2ccccc2c1", "growth inhibition": "-2.1% (inactive)"}, {"smiles": "COc1ccc2c(O)c(Oc3ccc(Cl)cc3)c(=O)oc2c1", "growth inhibition": "7.95% (inactive)"}, {"smiles": "COC(=O)/C(=N/NC(N)=O)C(C(=O)OC)C(=O)C(=O)Nc1ccc(Cl)cc1", "note": "(centres undefined)", "growth inhibition": "-14.4% (inactive)"}, {"smiles": "COC(=O)C1(C(=O)OC)C2CCCCC21", "note": "(centres undefined)", "growth inhibition": "-13.9% (inactive)"}, {"smiles": "CCCC(=O)Nc1ccc2c(ccn2COC)c1", "growth inhibition": "8.45% (inactive)"}, {"smiles": "CCCCCCCCCCCc1cc(=O)n(-c2cc(Cl)ccc2Cl)n1C", "growth inhibition": "99% (active)"}, {"smiles": "CC1(C)OCC(Cc2ccc3c(c2)OCO3)CO1", "growth inhibition": "22.5% (inactive)"}, {"smiles": "c1ccc2c(c1)cc1n2CC2CN=NC12", "note": "(centres undefined)", "growth inhibition": "-5.55% (inactive)"}, {"smiles": "Cc1cc(=O)c2cc(N=Cc3ccc(N(C)C)cc3)ccc2o1", "growth inhibition": "0.75% (inactive)"}, {"smiles": "C1CSCCSCCCSCCSCCCSCCSCCCSCCSC1", "growth inhibition": "21.1% (inactive)"}, {"smiles": "CC(=O)C(Cc1cccc([N+](=O)[O-])c1)Cc1cccc([N+](=O)[O-])c1", "growth inhibition": "15.8% (inactive)"}, {"smiles": "COC1=C(O)C(=O)N(C)C(=O)C1", "growth inhibition": "-14.7% (inactive)"}, {"smiles": "COC(=O)C1=CC(O)CCC1c1ccc(OC)cc1", "note": "(centres undefined)", "growth inhibition": "-5.45% (inactive)"}, {"smiles": "CCOC(=O)C1=CC2CCOC2O1", "note": "(centres undefined)", "growth inhibition": "-9.5% (inactive)"}, {"smiles": "CCCCCCC(C)OC(C)=O", "note": "(centres undefined)", "growth inhibition": "-3.5% (inactive)"}]}, {"experiment": "NCI Yeast Anticancer Drug Screen. Data for the mlh1 rad18 strain (AID 175)", "conditions": "S. cerevisiae mlh1 rad18 strain growth inhibition; at 50.0 µM; stronger effect = higher value", "method_in_brief": "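Genetically defined yeast (DNA repair-deficient) exposed to compounds; growth inhibition determined relative to vehicle.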", "values": [{"smiles": "CCC(CC)C(=O)OCCCC1CCCO1", "note": "(centres undefined)", "growth inhibition": "0.6% (inactive)"}, {"smiles": "CCCCCCCCCCCCCC(=O)N(CCCCCCCCC)CC(O)C(O)C(OC1OC(CO)C(O)C(O)C1O)C(O)CO", "note": "(centres undefined)", "growth inhibition": "-56.5% (inactive)"}, {"smiles": "NC(=O)c1nnsc1N/N=C/c1ccc([N+](=O)[O-])cc1", "growth inhibition": "-5.1% (inactive)"}, {"smiles": "C=C1C(=O)O[C@@H]2/C=C(/C)[C@@H](OC(C)=O)C[C@@H](O)/C(C)=C\\[C@@H](OC(=O)[C@]3(C)O[C@@H]3C)[C@@H]12", "growth inhibition": "-63.6% (inactive)"}, {"smiles": "COc1ccc2c(c1)C1(C)CCC(=O)C(C)=C1CC2", "note": "(centres undefined)", "growth inhibition": "14.4% (inactive)"}, {"smiles": "O=C(COC(=O)c1cccc([N+](=O)[O-])c1)c1ccc(Br)cc1", "growth inhibition": "5.8% (inactive)"}, {"smiles": "COc1cccc(CN2CCCN(Cc3cccc(OC)c3O)C2c2ccccc2)c1O", "growth inhibition": "12.4% (inactive)"}, {"smiles": "CCCN(CCN(CC)CC)C(=O)N(CC)CC", "growth inhibition": "-17.6% (inactive)"}, {"smiles": "O=[N+]([O-])c1ccc(-c2ccccc2CO)cc1", "growth inhibition": "-26.6% (inactive)"}, {"smiles": "O=c1c2ccccc2nc(-c2ccc(Br)cc2)n1NC1OC(CO)C(O)C(O)C1O", "note": "(centres undefined)", "growth inhibition": "12.6% (inactive)"}, {"smiles": "O=C(O)c1cccc(CO)c1O", "growth inhibition": "4.4% (inactive)"}, {"smiles": "CN(C)c1ccc(N=C(C#CC#Cc2ccccc2)c2ccccc2)cc1", "growth inhibition": "24.8% (inactive)"}, {"smiles": "CCCCOC(=O)CCCCCCCCC(=O)OCCCC", "growth inhibition": "28.4% (inactive)"}, {"smiles": "COc1c(Cl)c(Cl)c2ncc(Cl)cc2c1Cl", "growth inhibition": "-14.9% (inactive)"}, {"smiles": "CCOC(=O)COc1ccc(Cl)cc1CCl", "growth inhibition": "1.65% (inactive)"}, {"smiles": "Cc1ccc(NC(=O)Nc2cccc(C(F)(F)F)c2)cc1NC(=O)Nc1cccc(C(F)(F)F)c1", "growth inhibition": "29.6% (inactive)"}, {"smiles": "Cc1cc(C(=O)CSC(=S)SC(C)(C)C)ccc1Cl", "growth inhibition": "-5.2% (inactive)"}, {"smiles": "c1ccc(C2Nc3ccccc3NC2c2ccccc2)cc1", "note": "(centres undefined)", "growth inhibition": "56.8% (inactive)"}, {"smiles": "Cc1ccccc1C(=O)NCc1ccccc1", "growth inhibition": "4.25% (inactive)"}, {"smiles": "O=c1[nH]c(-c2ccncc2)nnc1-c1ccc(Cl)cc1", "growth inhibition": "-14.1% (inactive)"}, {"smiles": "CC(=O)OCCn1c(C)nc2cc(Cl)c(Cl)cc21", "growth inhibition": "36.2% (inactive)"}, {"smiles": "Cc1cc(C)cc(O)c1", "growth inhibition": "-1.7% (inactive)"}, {"smiles": "Cc1[nH]c2ccc(-c3ccccc3)cc2c1CC(=O)O", "growth inhibition": "53.9% (inactive)"}, {"smiles": "O=Ic1ccccc1", "growth inhibition": "-8.8% (inactive)"}, {"smiles": "O=C1CCC2c3ccccc3C(=O)C2C1", "note": "(centres undefined)", "growth inhibition": "9.3% (inactive)"}, {"smiles": "O=C(NNC(=O)c1ccccc1F)c1ccc2ccccc2c1", "growth inhibition": "-6.55% (inactive)"}, {"smiles": "COc1ccc2c(O)c(Oc3ccc(Cl)cc3)c(=O)oc2c1", "growth inhibition": "22.4% (inactive)"}, {"smiles": "COC(=O)/C(=N/NC(N)=O)C(C(=O)OC)C(=O)C(=O)Nc1ccc(Cl)cc1", "note": "(centres undefined)", "growth inhibition": "-34.5% (inactive)"}, {"smiles": "COC(=O)C1(C(=O)OC)C2CCCCC21", "note": "(centres undefined)", "growth inhibition": "7.1% (inactive)"}, {"smiles": "CCCC(=O)Nc1ccc2c(ccn2COC)c1", "growth inhibition": "-18.2% (inactive)"}, {"smiles": "CCCCCCCCCCCc1cc(=O)n(-c2cc(Cl)ccc2Cl)n1C", "growth inhibition": "99.2% (active)"}, {"smiles": "CC1(C)OCC(Cc2ccc3c(c2)OCO3)CO1", "growth inhibition": "2.25% (inactive)"}, {"smiles": "c1ccc2c(c1)cc1n2CC2CN=NC12", "note": "(centres undefined)", "growth inhibition": "10.1% (inactive)"}, {"smiles": "Cc1cc(=O)c2cc(N=Cc3ccc(N(C)C)cc3)ccc2o1", "growth inhibition": "16.1% (inactive)"}, {"smiles": "C1CSCCSCCCSCCSCCCSCCSCCCSCCSC1", "growth inhibition": "44.6% (inactive)"}, {"smiles": "CC(=O)C(Cc1cccc([N+](=O)[O-])c1)Cc1cccc([N+](=O)[O-])c1", "growth inhibition": "-9.45% (inactive)"}, {"smiles": "COC1=C(O)C(=O)N(C)C(=O)C1", "growth inhibition": "10.8% (inactive)"}, {"smiles": "COC(=O)C1=CC(O)CCC1c1ccc(OC)cc1", "note": "(centres undefined)", "growth inhibition": "-19.2% (inactive)"}, {"smiles": "CCOC(=O)C1=CC2CCOC2O1", "note": "(centres undefined)", "growth inhibition": "5.5% (inactive)"}, {"smiles": "CCCCCCC(C)OC(C)=O", "note": "(centres undefined)", "growth inhibition": "-13.8% (inactive)"}]}]}
